Test results: PubChem BioAssay (EPA / NIEHS)
Values joined by “and” are separate entries in the source; they are usually repeats but may differ in a detail not shown here. Equal entries are not always repeated. Some compounds were tested as several samples or in several runs, with calls that do not always agree. Active and inactive are the calls of the source. How the source made its calls: active means hit-call score of the fitted dose curve at least 0.9, where 1 is the maximum; inactive means score below 0.9.

Read-out: CD38, CD38 (gene 952)
Assay: BSK_SAg_CD38: BioMAP Diversity Plus: SAg Assay for CD38 Biomarker Activity (AID 2283087)
Conditions: primary human HUVEC with PBMC; actives raise or lower the signal
Protocol: BSK_SAg is a cell-based, multiplexed-readout assay that uses umbilical vein endothelium and peripheral blood mononuclear cells, a human vascular primary cell co-culture, with measurements taken at 24 hours after chemical dosing in a 96-well plate.BSK_SAg_CD38 is one of 10 assay component(s) measured or calculated from the BSK_SAg assay. It is designed to make measurements of enzyme-linked immunosorbent assay, a form of binding reporter, as detected with fluorescence intensity signals by Enzyme-linked immunosorbent assay technology.Data from the assay component BSK_SAg_CD38 was analyzed into 1 assay endpoint. This assay endpoint, BSK_SAg_CD38, was analyzed with bidirectional fitting relative to DMSO as the negative control and baseline of activity. Using a type of binding reporter, gain or loss-of-signal activity can be used to understand changes in the signaling as they relate to the gene CD38. Furthermore, this assay endpoint can be referred to as a primary readout, because this assay has produced multiple assay endpoints where this one serves a signaling function. To generalize the intended target to other relatable targets, this assay endpoint is annotated to the cytokine intended target family, where the subfamily is other cytokine.
The levels of cell surface (or secreted, indicated by the prefix "s") biomarker endpoints were measured by ELISA. Overt cytotoxicity to cells in confluent adherent cultures (all systems other than the BT system) was assessed by measuring total protein levels using sulforhodamine B (SRB) staining in parallel cultures at the time of biomarker measurements, indicated as SRB endpoints. For proliferation assays for adherent cell types, individual cell types are cultured at sub-confluence and relative cell numbers quantified by SRB staining at time points optimized for each system (48 h: 3C and CASM3C systems; 72 h: BT and HDF3CGF systems; 96 h: SAg system). SRB was performed by staining cells with 0.1% SRB after fixation with 10% TCA and reading wells at 560 nm.Viability and proliferation of PBMC (T cells) was quantified by Alamar Blue reduction for the SAg and BT systems. For PBMC viability (referred to as PBMC Cytotoxicity within the assay endpoint names), cells were plated (75,000/well in a 96-well plate) and then chemical samples added for 1 h before addition of activators, SEB and TSST-1 (20 ng/mL final concentration each). Cells were incubated for 90 h. Then, Alamar Blue (20 uL/well) (Invitrogen, Cat DAL1100) was added for 6 h, and the plates were read with a fluorescence microplate reader at 546/580 nm (excitation/emission). For PBMC proliferation, cells were plated and activated as above but incubated for only 16 h prior to addition of Alamar Blue. Plates were read after 6 h.

Structure (SMILES)	outcome	AC50
CCOC(=O)CN[C@@H](C(=O)N1CC[C@H]1C(=O)NCc1ccc(/C(N)=N/O)cc1)C1CCCCC1	inactive	–
CCCCCc1ccc(O)cc1	–	33.6 µM (active)
Cc1ccc(N=Nc2c(O)ccc3ccccc23)c(C)c1	inactive	–
CC(C)(C)c1ccc(O)c(O)c1	–	28.5 µM (active)
CN(C)c1ccc(C(=C2C=CC(=[N+](C)C)C=C2)c2ccccc2)cc1	–	0.0535 µM (active)
O=P(O)(O)CCC(F)(F)C(F)(F)C(F)(F)C(F)(F)C(F)(F)C(F)(F)F	inactive	–
OCC(F)(F)C(F)(F)C(F)(F)C(F)(F)C(F)(F)C(F)(F)C(F)(F)C(F)(F)C(F)(F)C(F)(F)C(F)(F)F	inactive	0.00623 µM (active)
CCCCC(CC)C(=O)OCCOCCOCCOCCOC(=O)C(CC)CCCC (stereo not given)	inactive	–
CC1=NN(c2ccccc2)C(=O)C1	inactive	–
Cc1[nH]nc2c1N=C(c1ccccc1Cl)c1cc([N+](=O)[O-])ccc1N2	–	5.77 µM (active)
CN(Cc1cnc2nc(N)nc(N)c2n1)c1ccc(C(=O)N[C@@H](CCC(=O)O)C(=O)O)cc1	inactive	–
CCCCc1oc2ccccc2c1C(=O)c1cc(I)c(OCCN(CC)CC)c(I)c1	–	12.4 µM (active)
O=C(O)CCC(F)(F)C(F)(F)C(F)(F)C(F)(F)C(F)(F)C(F)(F)F	inactive	–
Clc1ccc(Nc2nnc(Cc3ccncc3)c3ccccc23)cc1	inactive	–
O=C(NO)c1ccccc1	inactive	–
Oc1cc2ccccc2cc1O	inactive	–
O=C1NS(=O)(=O)c2ccccc21	inactive	–
O=P(O)(O)CCC(F)(F)C(F)(F)C(F)(F)C(F)(F)C(F)(F)C(F)(F)C(F)(F)C(F)(F)F	inactive	30 µM (active)
CS(=O)(=O)c1ccc([C@@H](CC2CCCC2)C(=O)Nc2cnccn2)cc1Cl	inactive	–

Structure (SMILES)	outcome	AC50
C=COC(=O)C(C)(C)CCCCCC	inactive	–
O=C(O)CCC(F)(F)C(F)(F)C(F)(F)C(F)(F)C(F)(F)F	inactive	–
COCN(COC)c1nc(N(COC)COC)nc(N(COC)COC)n1	inactive	–
O=C(CCCN1CCC(O)(c2ccc(Cl)cc2)CC1)c1ccc(F)cc1	inactive	–
O=C(CC(=O)C(F)(F)C(F)(F)C(F)(F)F)c1cccs1	–	23.1 µM (active) and 28.6 µM (active)
C=CC(C)(CCC=C(C)C)OC(C)=O (stereo not given)	inactive	–
CN(C)CCOC(c1ccccc1)c1ccccc1	inactive	–
Oc1c(Cl)cc(Cl)cc1Sc1cc(Cl)cc(Cl)c1O	–	9.47 µM (active) and 9.95 µM (active)
CCCCC(CC)C(=O)O (stereo not given)	inactive	–
NC(=NCCCCCCN=C(N)/N=C(\N)Nc1ccc(Cl)cc1)/N=C(\N)Nc1ccc(Cl)cc1	–	8.71 µM (active)
C=CC(=O)OCCC(F)(F)C(F)(F)C(F)(F)C(F)(F)C(F)(F)C(F)(F)C(F)(F)C(F)(F)F	inactive	–
CC[N+](CC)(CC)Cc1ccccc1	inactive	–
OCC(CO)(CBr)CBr	inactive	–
CCCCCCCCCCCCOS(=O)(=O)O	inactive	–
COc1cccc(O)c1	inactive	–
O=C1c2ccc(O)c(O)c2C(=O)c2c(O)ccc(O)c21	inactive	–
OCCN1CN(CCO)CN(CCO)C1	–	31.6 µM (active)
C=CC(=C)CC/C=C(\C)CCC=C(C)C	inactive	–
CC(=O)Nc1ccc(O)cc1	inactive	–
